The list is not random: actives were taken first. Their share in the collection is about 3%.
Nrf2 block: inhibitors of Nrf2 signaling. A549 ARE-Fluc reporter, luciferase luminescence, 18-24 h. Potency, µM (highest dose often 46 µM), hits mostly inhibitors. actives 2.1% (n = 360,000). AID 504444; note: nearly all actives have a fitted effect of over 60% in size
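In this cell-based qHTS, ARE-driven firefly luciferase in A549 cells reports Nrf2 activity; the luminescent signal after BugLite lysis is the measured value, with a prior CellTiter-Fluor read for cell health.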
Nrf2 ARE act: activates Nrf2 signaling; AREc32 ARE-luciferase reporter (MCF7-derived line), luminescence, 24 h; Potency, µM (top dose mostly 46.1 µM), hits mostly activators; actives 0.31% (n = 410,000); AID 624171; note: nearly all actives have a fitted effect of over 65% in size
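Each well held 1000 AREc32 cells, which were incubated with compound for 24 hr at 37 deg C after overnight attachment, and ARE reporter activity was quantified by firefly luciferase luminescence.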
rTrxR1 inhibitor: blocks rat thioredoxin reductase 1; recombinant rTrxR1, NADPH fluorescence consumption, selenite substrate; actives 1% (n = 390,000); Potency, µM (highest dose often 114 µM), actives largely listed as inhibitors; AID 588453; note: nearly all actives have a fitted effect of over 65% in size
Target sequence (O89049 whole entry, looked up): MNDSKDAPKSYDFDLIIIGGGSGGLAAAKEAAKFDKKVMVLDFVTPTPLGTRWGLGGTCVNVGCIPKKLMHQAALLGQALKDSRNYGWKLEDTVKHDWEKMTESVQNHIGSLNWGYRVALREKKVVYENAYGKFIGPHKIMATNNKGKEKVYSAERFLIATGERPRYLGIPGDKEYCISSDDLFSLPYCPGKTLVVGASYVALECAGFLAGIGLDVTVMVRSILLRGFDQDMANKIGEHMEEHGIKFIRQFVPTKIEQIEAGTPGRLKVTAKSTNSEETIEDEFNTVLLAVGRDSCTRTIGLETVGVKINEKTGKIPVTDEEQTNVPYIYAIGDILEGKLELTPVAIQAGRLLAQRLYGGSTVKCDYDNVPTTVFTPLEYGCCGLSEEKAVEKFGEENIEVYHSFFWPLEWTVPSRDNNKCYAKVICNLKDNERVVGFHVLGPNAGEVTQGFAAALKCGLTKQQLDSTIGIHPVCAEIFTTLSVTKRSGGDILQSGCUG
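Rat TrxR1 (90 nM in the dispensed reagent) was pre-reduced with 400 uM NADPH for 5 min at room temperature, then incubated with compound for 15 min. After 400 uM selenite was added, NADPH fluorescence (Ex 340/Em 450 nm) was followed for 8 min.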
GALK inhibitor: galactokinase (human) inhibition. P51570. Purified GALK, Kinase-Glo residual ATP luminescence. Potency, µM (top dose mostly 57.5 µM), hits mostly inhibitors. actives 0.007% (n = 270,000). AID 1868
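Luminescence from leftover ATP (Ultra-Glo luciferase/luciferin) served as read-out after a 1 h room-temperature reaction of 5 nM GALK with 35 uM ATP and 100 uM galactose.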
TrxR1 substrate: substrates of rat thioredoxin reductase 1. actives 0.01% (n = 390,000). AID 588456. Potency, µM (highest dose often 114 µM). O89049. purified TrxR1 substrate turnover, NADPH consumption readout; note: nearly all actives have a fitted effect of over 50% in size
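Rat TrxR1, dispensed at 90 nM, was prereduced with 400 uM NADPH (final) for 5 min at ~22 deg C, then incubated with compound 15 min before 400 uM selenite. A first-read NADPH fluorescence drop versus no-compound background flagged substrates.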
A549 viability: counter-screen for Nrf2 inhibitors: cytotoxicity in A549 cells. Potency, µM (titrated, usually from 46 µM), usual class: inhibitors. AID 504648. actives 0.16% (n = 390,000). A549 ARE-Fluc cells, CellTiter-Fluor viability, 18-24 h
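A549 ARE_Fluc cells in 5% FBS OPTI-MEM were exposed to compounds in concentration-response for 18-24 h at 37 deg C. Viability was read by CellTiter-Fluor fluorescence (Ex 405/Em 525) after 30 min, before the luciferase read.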
Of the large screens only hits and unclear results are named; the others gave an inactive call. Calls come from the whole dose curve; as a rule, active = well fitted curve in the direction sought with a large enough effect; inconclusive = small, poorly fitted or top-dose-only effect, or another doubt; inactive = no such curve, though single readings can be large; an effect the other way counts as inactive or inconclusive.

CCN1CCN(S(=O)(=O)c2cc(OCC(=O)NC3CCCCC3)c(C)cc2Cl)CC1	Nrf2 block 4.1µM
Cc1ccc(S(=O)(=O)Nc2cc3c(cc2N2CCOCC2)n(C)c(=O)n3C)cc1	none (no result: GALK inhibitor)
Cc1ccc(C)c(N2CCN(C(=O)CN3C(=O)CSc4c3c(C)nn4-c3ccccc3)CC2)c1	none (no result: GALK inhibitor)
O=Nc1c(-c2c(O)[nH]c3cc(Br)ccc23)[nH]c2ccccc12	Nrf2 block 10µM, A549 viability 21µM (no result: GALK inhibitor)
Cc1ccc(-c2cc(-c3ccc(C)o3)nc(N)c2C#N)cc1	Nrf2 ARE act inconclusive, rTrxR1 inhibitor 50.1µM
Cn1c(=O)[nH]c(=O)c2c1nc(Br)n2CCC(=O)c1ccccc1	rTrxR1 inhibitor 18µM
CC(=O)c1ccc(NC(=O)CCc2c(C)nc3cc(-c4ccc(Cl)cc4)nn3c2C)cc1	Nrf2 block inconclusive (no result: GALK inhibitor)
CCCCn1c(CCl)nc2cc(S(=O)(=O)N3CCOCC3)ccc21	rTrxR1 inhibitor inconclusive (no result: GALK inhibitor)
Cc1ccc(Cn2nc(C)c(NC(=O)CSc3nc4c(c(C(F)(F)F)n3)CCc3ccccc3-4)c2C)cc1	none
COc1ccc(OC)c(NC(=O)CSc2ccc(-c3cccs3)nn2)c1	Nrf2 ARE act inconclusive (no result: GALK inhibitor)
Cc1c(CC(=O)NCCCC(=O)O)c(=O)oc2cc3c(cc12)CCC(C)(C)O3	Nrf2 block 18.4µM (no result: GALK inhibitor)
Cc1cc(S(=O)(=O)n2ccnc2C(C)C)cc([N+](=O)[O-])c1C	none (no result: GALK inhibitor)
c1coc(-c2nc3ccccc3nc2-c2ccco2)c1	Nrf2 ARE act 10µM, rTrxR1 inhibitor inconclusive
CC(=O)N1c2ccc(S(=O)(=O)N3CCN(c4cccc(Cl)c4)CC3)cc2CC1C (stereo not given)	Nrf2 block inconclusive (no result: GALK inhibitor)
Cc1cccn2c(=O)cc(COc3ccc(NC(=O)C(C)Oc4ccccc4)cc3)nc12 (stereo not given)	none (no result: Nrf2 block, GALK inhibitor)
Cc1ccc(C)c(N2CCN(C(=O)C3CCCN(S(=O)(=O)c4c(C)noc4C)C3)CC2)c1 (stereo not given)	Nrf2 block 16µM
Cc1ccc(S(=O)(=O)CCC(=O)N2CCN(c3ccc(Cl)cc3)CC2)cc1	Nrf2 block inconclusive, rTrxR1 inhibitor 50µM
Nc1ccc(/C=C/C(=O)c2cccs2)cc1	Nrf2 block inconclusive, Nrf2 ARE act inconclusive
O=C(CC(Nc1cccc(Cl)c1Cl)C(=O)O)c1ccccc1 (stereo not given)	Nrf2 ARE act inconclusive, rTrxR1 inhibitor 39.8µM
CCC(=O)OCCNc1cc(SCCC(=O)OC)c2nonc2c1[N+](=O)[O-]	rTrxR1 inhibitor 8.9µM
Nc1cc(N)cc(N)c1	rTrxR1 inhibitor 40µM, TrxR1 substrate 25µM (no result: Nrf2 block, Nrf2 ARE act, GALK inhibitor, A549 viability)
Cc1ccc(Cn2c(=O)n(Cc3ccc(Cl)cc3)c(=O)c3cccnc32)cc1	none (no result: GALK inhibitor)
CC1CCCC(NC(=O)NC(=O)CCl)C1C (stereo not given)	Nrf2 ARE act inconclusive, rTrxR1 inhibitor 7.9µM
Cc1c(Cl)cccc1NC(=O)Nc1nnc(N(C)C2CCCCC2)s1	Nrf2 block 18µM (no result: GALK inhibitor)
COc1ccc(-c2cn3nc(N4CCCC(C(=O)Nc5cc(C)ccc5C)C4)sc3n2)cc1 (stereo not given)	none (no result: GALK inhibitor)
CCN(CC)S(=O)(=O)c1cc(NC(=O)C2CC(=O)N(Cc3ccccc3)C2)ccc1Cl (stereo not given)	Nrf2 block 18µM (no result: GALK inhibitor)
CCS(=O)(=O)c1c([N+](=O)[O-])ncn1C	Nrf2 block inconclusive, rTrxR1 inhibitor 0.79µM
CS(=O)(=O)c1ccc(C(=O)OCC(=O)Nc2cccnc2Cl)cc1[N+](=O)[O-]	rTrxR1 inhibitor 2.5µM (no result: GALK inhibitor)
O=S1(=O)C=C(N2CCCCC2)c2ccccc21	Nrf2 ARE act 13µM
O=C(Nc1ccccc1)N1N=C(c2cccs2)CC1c1cccs1 (stereo not given)	Nrf2 block 23µM
C=C1C=C(C(F)F)n2ncc(C(=O)NCc3ccccc3OC)c2N1	none (no result: Nrf2 block, Nrf2 ARE act, GALK inhibitor, A549 viability)
O=C(/C=C/Nc1ccc(F)cc1)c1cccs1	Nrf2 block inconclusive, Nrf2 ARE act 6.3µM (no result: GALK inhibitor)

Screening results deposited in PubChem BioAssay by National Center for Advancing Translational Sciences (NCATS).
